According to PubChem BioAssay AID1508600 (Functional Genomics Laboratory (NCATS/FGL), 2020):
Hit rate of the full screen: of about 53,000 sequences, about 3,700 (7%) were called active. The sample as a whole holds a higher share of actives than the screen did. A number with no mark means an inactive call.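 How the source made its calls: active means gene knockdowns whose robust z-score for IL-1 alpha signal is at least 2 or at most -2, so actives lie on both sides; inactive means the rest.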

Assay: Components of the Cytosolic LPS Sensing Pathway: Gene Identification via Genome-wide siRNA Screen;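 further: robust z of the log signal after scaling to non-targeting control siRNA wells of the plate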
Conditions: RAW264.7 macrophages, IL-1a HTRF, actives lie on both sides, screened at 100 nM (by protocol), cells primed 5 h with Pam3CSK4 first
How it was run: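 Supernatant IL-1a by HTRF from RAW264.7 cells primed with Pam3CSK4 (5 hours) and transfected with LipidA (24 hour) after 48h siRNA knockdown at 100 nM; cell viability checked with CellTiter-Glo.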

Sequence	z-score
GCAGGAUUGCAUAUAUCGGTT against Cspg5	-0.672
GGCAUCAAGCAAUUCACUCTT against Zfp455	1.14
GCGCAUAUUUUAUCAACUCTT against Plcb3	0.38
GCUCGUGUCAGAACCGAUGTT against Rwdd3	2.39 (active)
GCCAAGCUCGCCAAGAUUATT against P4ha2	0.273
GGGUUUUAGAAUGAAAUACTT against Emc6	2.35 (active)
GGAAGAGAAAGCAAAGUCATT against Ddx19a	-0.43
GCGCACACCCUACUUGAUUTT against Pcdh20	1.08
GGGUACCUGUGGUUUUUGUTT against Hdhd5	-0.481
GGCAAGAGAAUUCAGAUCUTT against Slc5a1	2.91 (active)
CGACGAAGAUAUUUACAGUTT against Vav1	0.504
GGUGCUAAUGACCUUUGAATT against Dbp	-1.5
CGGAUACCGUAGUUUGGUGTT against Lipe	1.51
GUAACUCGCUUCUUGGUGGTT against Slc22a15	0.464
GGAAAUAGAAGACCAGUUUTT against Srsf3	-1.43
CCUGAGACAUACUUAAUGUTT against Anapc10	0.747
GCUACAUGAUUCAGCGGAATT against Itga3	-1.23
CCUGUUCUGUUAUCAACGGTT against Plxdc1	0.123
GGAAAAUGCUCACAUAGUGTT against Pak1ip1	0.442
GGAGCUGUGAGCAUUACUGTT against Cenpm	-1.89
GGCAGAAGUGGAAAAACAATT against Tmco1	-0.417
CCUUAUGCAUGACUUGAGUTT against Exoc4	-0.2
GGUCAAGUAACAUGGUUUGTT against Rundc3b	0.282

Sequence	z-score
GGGAAAUUAUUACCAAAAGTT against N4bp1	-0.83
GCUGCCUCAUUUCUGGAUGTT against Klk11	1.1
GCGGUGUGCUGGAUAAUUCTT against Vit	-1.63
UAGUCACAAGGUUUGAAACTT against Fbxw24	-0.822
CCACCAGGGAUCGUUAUAATT against Phyh	2.25 (active)
CCUUUUAUAACUGCUCUCUTT against Jpt2	-1.01
GGCUUUCUUCAGUUUUGUCTT against Slc33a1	-1.37
CCUAAACCAGUCUUUUCUCTT against Cnep1r1	0.369
CCCGUAAGGUAACAAACCGTT against Polr3k	-1.14
GGCAUGAAUGAGUUUAUCATT against Vps8	-1.12
GGUCCUGUUAAACUGAAAGTT against Fkbp1a	-1.45
GGGUUUUUUUUUCCUUGAATT against Smndc1	-0.313
GCAAAUUUAAGAGAAGUUGTT against Dse	-0.132
GGGACAAGAUCUGAACUUCTT against Rgl3	-0.36
GCCCAACCUGUCCAUACUUTT against Guca2b	-0.193
CCCUCGGUGCCUAAUAAAUTT against Hsd17b10	-0.0731
GGAUAUGGACUAUUCACGGTT against Dgat1	-1.32
GGAGAAACAGAAGUAUUGATT against Nsa2	-0.559
GGUGACUCCAAGAAUGUGGTT against Wfdc1	-0.703
GGCUAAAACUGCACAUAAATT against Pyroxd1	-3.43 (active)
GGGCCCAGGCUAAAAUAAATT against Cfap100	0.367
GCAAAUCAUGACUAUUGUATT against Atat1	0.00079
GGCCUAGCAAUUCUUGAGCTT against Gm5087	-0.18

Sequence	z-score
GCUGUCUGAUUCUGAGGUGTT against Slc6a1	2 (active)
AACCAGAGGUCCUAAAUACTT against Mmp28	-0.948
GCAAUUUGAGCAGUAUGUATT against Cpsf7	-2.85 (active)
CCUGUACCUGCGUAUUCAATT against Grap	-1.63
GGAUCCUUCGAAUCCUGAATT against Cst11	-0.372
GGUCCUGACUGGAUACCUGTT against Ece1	4.19 (active)
GCUACUGCCGGAAUUUGGUTT against Tiam1	0.497
GCACAAGCGAUGGGUUAACTT against Fkbp1a	-0.708
GGGAUGACCUGCCAUUCAUTT against Atp7a	3.47 (active)
GGAGAAUCAUGUGAGCCUGTT against Tph1	-0.0851
CCAAAGAUACCAUAGGAUUTT against Zc3h12a	1.05
GGUCCAGAUAGACAUCCUGTT against Ralb	0.169
GGAUCAUUCCUUUGGUUAGTT against Fabp5	-1.34
AGUGGGCUUCAAAUUUCCATT against Aym1	-0.551
GGAAUUAUCUUCAUCCCUGTT against Abhd10	-4.79 (active)
GGAUAAAGCAUCAGACAAATT against Hmgn1	-0.202
GCAGGAUGUGACAGAUACATT against Pdcd2	0.185
CGAUGAGAGUCCACUCCCATT against Cox18	-3.19 (active)
GGUGUCUUUGCUCAGCUCATT against Lrfn4	-2.93 (active)
GGAUGCAUGGCUCAAUAUUTT against Olfr1164	2.01 (active)
GCUCAUAAUUUUGACAGCUTT against Cyp51	0.168
GGCUAGAGAAAUAGUGUUGTT against Reep1	0.218
CCUUCAAGUACUUUCUCCGTT against Dcakd	1.22
